Calls of active or inactive are those of the source. No rule for the calls is given here.

This experiment deals with Prolyl endopeptidase (Mus musculus) (UniProt Q9QUR6). The experiment can be described thus: in situ PREP and ABHD6 off-target inhibition, dose response, selectivity assay for PME-1 inhibitor project, cell-based, fluorescence, gel-based ABPP (AID 588835). To be noted: in situ gel-based competitive ABPP; series mostly up to 10 µM.
Sequence of Prolyl endopeptidase (Mus musculus) (Q9QUR6 whole entry, looked up): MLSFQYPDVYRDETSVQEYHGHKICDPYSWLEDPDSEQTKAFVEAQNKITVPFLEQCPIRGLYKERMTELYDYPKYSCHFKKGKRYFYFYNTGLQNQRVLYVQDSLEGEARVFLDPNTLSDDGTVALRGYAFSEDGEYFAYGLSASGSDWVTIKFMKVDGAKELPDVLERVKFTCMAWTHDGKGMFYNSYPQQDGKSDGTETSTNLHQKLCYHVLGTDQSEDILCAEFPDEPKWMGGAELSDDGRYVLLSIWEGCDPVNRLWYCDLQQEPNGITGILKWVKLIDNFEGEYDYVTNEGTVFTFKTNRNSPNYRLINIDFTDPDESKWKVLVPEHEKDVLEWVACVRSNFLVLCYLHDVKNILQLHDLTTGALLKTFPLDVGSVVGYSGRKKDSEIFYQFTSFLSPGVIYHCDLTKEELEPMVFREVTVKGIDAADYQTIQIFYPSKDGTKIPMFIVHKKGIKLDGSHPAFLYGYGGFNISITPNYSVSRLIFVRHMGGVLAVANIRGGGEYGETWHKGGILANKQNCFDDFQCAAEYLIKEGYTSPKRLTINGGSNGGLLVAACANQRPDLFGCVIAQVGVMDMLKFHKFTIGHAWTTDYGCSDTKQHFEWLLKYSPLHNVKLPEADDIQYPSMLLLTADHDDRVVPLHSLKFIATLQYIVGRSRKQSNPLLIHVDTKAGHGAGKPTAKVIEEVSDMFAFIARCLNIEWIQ

Regarding `CC[C@@]1(c2ccc(C)cc2)C(=O)N(C(=O)OC(C)C)N1C(=O)OC(C)C`, the call was inactive.

(Values after PubChem BioAssay AID588835 (The Scripps Research Institute Molecular Screening Center, 2011).)
